MPTP block: inhibitors of mitochondrial permeability transition pore; actives 1.4% (n = 360,000); isolated mouse mitochondria, Ca2+ swelling absorbance, 30 min; inhibition, % at 10 µM; AID 602449;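 active = inhibition of 50% or more, scaled per plate between neutral and stimulator controls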
GRIN3A LBD mod: modulators (binders) of human NR3A ligand-binding domain; NR3A LBD differential scanning fluorimetry, Tm shift; 0% = protein alone, 100% = glycine-bound protein; Tm shift relative to glycine control, % at 25 µM; actives 2.5% (n = 340,000);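 active = melting temperature shift of at least 10% of the positive control shift, at one fixed dose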
pCIP destab: lowers stability of the mouse p/CIP coactivator protein; decrease of EGFP signal, % at 10 µM; Q05BA5; F442A p/CIP-EGFP cells, EGFP fluorescence, 16 h; actives 0.01% (n = 290,000); AID 1984;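 active = EGFP signal decrease of at least 30% at 10 µM or well 3 SD below plate mean, unless failing retest; inactive = the rest, including hits failing retest or dose response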
beta cell repl: MIN6 beta-cell proliferation induction. MIN6 cells proliferation, ATPlite luminescence, 48 h; cells starved in 0.2% serum; 100% = growth in 10% serum. proliferation, % at 10 µM. actives 0.29% (n = 330,000);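 active = compounds whose signal lies at least 3.5 SD above the mean of all wells on their plate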
FAS TE block: FAS thioesterase (human) inhibition; P49327; recombinant FAS-TE, OMFH fluorogenic substrate, fluorescence endpoint; inhibition, % at 15 µM; actives 0.67% (n = 360,000);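 active = compounds whose normalised, plate-corrected inhibition of enzyme fluorescence in the single-dose primary screen is 50% or more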
A number is an active result; . = inactive; / = no result given. This is a sample that favours compounds with a hit; in the whole collection about 4.1% have one here.

SMILES | MPTP block | GRIN3A LBD mod | pCIP destab | beta cell repl | FAS TE block
CCOc1ccc(C(=O)Nc2ccc(NC(=O)c3ccccc3)c(C)c2)cc1[N+](=O)[O-] | . | 17.9 | . | . | .
O=c1oc(-c2ccc(O)c(O)c2)cc2cc(O)cc(O)c12 | . | 20 | / | . | .
CCCCNC(=S)N(C)/N=C/c1c(F)c(F)c(F)c(F)c1F | . | 20 | . | . | .
Nc1c(-c2ccccc2)cnc2c(-c3ccccc3)cnn12 | . | . | . | . | .
Cc1nn(-c2nc3ccccc3s2)c(N)c1Sc1ccc(F)cc1 | . | 15 | . | . | .
Clc1ccc2scc(CN3CCCCC3)c2c1 | . | 16 | . | . | .
COc1ccc(NC(=O)CN(C)C(=O)c2cn(-c3ccccc3)nc2-c2ccc(Cl)cc2)cc1 | . | 27.4 | / | . | .
COC(=O)c1ccc(Nc2cc(C)nc(-c3ccccc3O)n2)cc1 | . | 23 | . | . | .
O=C(Nc1ccc2c(c1)OCO2)c1cc(C2CCCCN2S(=O)(=O)Cc2ccccc2)on1 (stereo not given) | . | / | / | / | .
COc1ccc(-n2sc3ccc(F)cc3c2=O)cc1 | . | 28 | / | . | .
CSC1=NSC2=NC(=O)/C(=C\c3cccs3)C(=N)N12 | . | . | . | / | .
O=C(/C=C/c1cccc(F)c1)Nc1ccc(S(=O)(=O)Nc2ncccn2)cc1 | . | . | . | . | .
Cc1ccc(C(=O)N/C(=C\c2ccc(Br)cc2)c2nc(=S)[nH][nH]2)cc1 | . | . | . | . | .
Cn1c(CC(=O)NC(C)(C)CO)c(Sc2ccccc2)c2ccccc21 | . | . | . | . | .
CN1C(=O)[C@H]2[C@@H](c3ccc(C(F)(F)F)cc3)N[C@]3(CCCN(CC4CCCCC4)C3=O)[C@H]2C1=O | . | / | / | / | .
O=C(CC(=O)c1ccccc1)Nc1cc([N+](=O)[O-])ccc1Cl | . | . | . | . | .
CSCCC(NC(=O)c1ccccc1)C(=O)N(C)CC(=O)Nc1ccc(N2CCOCC2)cc1 (stereo not given) | . | 12.6 | . | . | .
O=C(Nc1ccc(Cl)c(Cl)c1)Nc1ccccc1C(=O)O | . | 18 | . | . | .
CC(=O)Nc1ccc(S(=O)(=O)NCC2CCC(C(=O)NCCCN(C)Cc3ccccc3)CC2)cc1 (stereo not given) | . | 15 | . | . | .
CCc1cc(=O)oc2cc(C)cc(O)c12 | . | . | . | . | .
COc1ccc(C2c3c(c(C)c(C)oc3=O)Oc3c(C)c(C)oc(=O)c32)cc1 | . | . | / | . | .
CC(C)C[C@@H](CN1CCCC1CN1C(=S)NC[C@@H]1Cc1ccccc1)N1C[C@H](Cc2ccccc2)N(CCc2ccccc2)C1=S (stereo not given in full) | . | / | / | / | .
Cc1ccc(N(C)C(=O)CCS(=O)(=O)c2cc3c(cc2Cl)NC(=O)CO3)cc1 | . | . | . | . | .
CCOC(=O)c1sc2nc(CSc3ccccc3)nc(N3CCC(C(N)=O)CC3)c2c1C | . | . | 40 | . | .
Cc1cc(O)c(-c2cc(C(=O)Nc3ccc(S(=O)(=O)N4CCOCC4)cc3)[nH]n2)cc1C | . | 32.3 | . | . | .
SMILES | MPTP block | GRIN3A LBD mod | pCIP destab | beta cell repl | FAS TE block
O=C(NNC(=O)c1cc(-c2ccccc2)n(-c2ccccc2)n1)c1cccc([N+](=O)[O-])c1 | . | . | . | . | .
COc1ccc(N2CCN(S(=O)(=O)c3ccc(C(=O)NCc4ccco4)cc3)CC2)cc1 | . | 28.1 | . | . | .
COC(=O)c1ccc2c(=O)n(Cc3ccc(C(=O)NCCCN4CCC(C)CC4)cc3)c(=S)[nH]c2c1 | . | . | . | . | .
COCCn1c(C)cc(C(=O)CSc2nc3ccccc3c(=O)n2Cc2ccco2)c1C | . | 12 | . | . | .
CCOC(=O)C1(C)CCCN1C(=O)c1cccc2ccccc12 (stereo not given) | . | / | / | / | .
CCCCn1c(/C=C/c2ccco2)nc2ccccc21 | . | . | . | . | .
Cc1ccc(C(=O)OCC(=O)NCc2ccco2)cc1 | . | 10 | . | . | .
Cc1c(Cl)cccc1S(=O)(=O)N1CCC(C(=O)NNC(=O)C2CC2)CC1 | . | . | . | . | .
COc1cc(/C=C/c2ccc3cccc(O)c3n2)cc(Br)c1OC | . | . | . | . | .
COc1ccc(C(CC(=O)N2CCCC2)c2c(OC)cc(OC)c3c(-c4ccccc4)cc(=O)oc23)cc1 (stereo not given) | . | . | . | . | .
CCOC(=O)c1[nH]c2ccc(OC)cc2c1NC(=S)N1CCN(c2cccc(Cl)c2)CC1 | . | 13 | . | . | .
CCOc1ccc(-c2c(C(=O)N/N=C/c3ccc(Cl)cc3)nnn2-c2nonc2N)cc1 | . | 13 | . | . | .
Cc1cccc(CCNC(=O)c2cc(=O)[nH]c3ccc(Br)cc23)c1 | / | / | . | . | /
COCC(=O)N(C)C[C@H]1Oc2cc(C#Cc3cccnc3)ccc2S(=O)(=O)N([C@H](C)CO)C[C@H]1C | . | / | / | / | .
Brc1ccc2ncnc(NCc3ccco3)c2c1 | . | . | . | . | .
Cc1cccc(C(=O)Oc2ccc(/C=N/NC(=O)c3ccccc3O)cc2)c1 | . | 19 | . | . | .
CC1(C(=O)NS(=O)(=O)c2ccc3c(c2)CCO3)CCN1C(=O)c1ccccc1CCc1ccccc1 (stereo not given) | . | / | / | / | .
O=S(=O)(c1cccc(C(F)(F)F)c1)N1CCC(c2nc3ccccc3[nH]2)CC1 | . | . | . | . | .
O=C1c2ccccc2CCC12OC2c1ccc([N+](=O)[O-])cc1 (stereo not given) | . | / | / | / | .
COc1cccc(-c2cc(C(=O)Nc3c(C)nn(Cc4ccccc4C)c3C)no2)c1 | . | 11 | . | . | .
COc1cccc(NC(=O)c2cccs2)c1 | . | 26 | . | . | .
COc1ccc(C)cc1Nc1nc(N)c2cc(OC)c(OC)cc2n1 | . | . | . | . | .
COc1cccc(N/C=C/C(=O)c2ccc(Br)cc2)c1 | . | . | / | . | .
CCOC(=O)N1CCN(c2ncnc3c2[nH]c2ccc(OC)cc23)CC1 | . | . | . | . | .
COc1cccc(-c2csc(NC(=O)C3CC3)n2)c1 | . | 20 | . | . | .
SMILES | MPTP block | GRIN3A LBD mod | pCIP destab | beta cell repl | FAS TE block
CCOC(=O)C1(CCOc2ccccc2)CCN(Cc2nccn2CC)CC1 | . | . | . | . | .
CC(C)(C)C1=CC(=Nc2ccccc2N)C=C(C(C)(C)C)C1=O | . | . | . | . | .
COc1ccccc1CNCc1cc(Br)ccc1OC | . | . | . | . | .
O=C(NCc1ccccc1)C1c2ccccc2OCC(=O)N1CCc1c[nH]c2ccccc12 (stereo not given) | . | / | / | / | .
COc1ccc(/C=C/C(=O)c2ccoc2)cc1 | . | . | . | . | .
Cc1cccc(-c2nc(NCCN(C)C)c3ccccc3n2)c1 | . | / | / | / | .
